Test results as given in PubChem BioAssay (NCATS).
Results filed as inconclusive are left out. Entries that show only a call come without a potency. Unmarked numbers belong to inactive results. The source made the active and inactive calls. Calls come from the whole dose curve; as a rule, active = well fitted curve in the direction sought with a large enough effect; inconclusive = small, poorly fitted or top-dose-only effect, or another doubt; inactive = no such curve, though single readings can be large; an effect the other way counts as inactive or inconclusive.

Columns and labels:
[1] = tested on: KB-3-1; assay: Cytotoxic Profiling of Annotated Libraries Using Quantitative High-Throughput Screening (AID 1296008); details: Five cell lines viability, CellTiter-Glo ATP luminescence, 48-72 h; max response: hits give low values; note: nearly all actives have a fitted effect of over 60% in size
Method in brief: (§1)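 Compounds were pin-transferred onto cells and incubated 48 or 72 hr at 37 degree Celsius, 95% humidity. CellTiter-Glo was added, plates sat 10 min at room temperature, then ATP-coupled luminescence was imaged as the viability read-out.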

[2] = tested on: NIH3T3; assay: as above; details: Five cell lines viability, CellTiter-Glo ATP luminescence, 48-72 h; max response: hits give low values
Method in brief: as §1

[3] = tested on: MCC-13; assay: qHTS assay to identify novel small-molecules to repurpose for Merkel cell carcinoma treatment (AID 1296009); details: MCC and control cell lines, CellTiter-Glo viability, 72 h; series mostly up to 46 µM; note: nearly all actives have a fitted effect of over 60% in size
Method in brief: (§2)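 Viability readout: ATP luminescence (CellTiter-Glo) after 72 hr drug exposure at 37 degree celsius. Dose-response format was 8 points for NPC and 11 points for MIPE; data normalized to in-plate controls.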

[4] = tested on: MCC-26; assay: as above; details: MCC and control cell lines, CellTiter-Glo viability, 72 h; series mostly up to 46 µM
Method in brief: as §2

[5] = tested on: MKL-1; assay: as above; details: MCC and control cell lines, CellTiter-Glo viability, 72 h; series mostly up to 46 µM
Method in brief: as §2

[6] = tested on: MKL-2; assay: as above; details: MCC and control cell lines, CellTiter-Glo viability, 72 h; series mostly up to 46 µM
Method in brief: as §2

[7] = tested on: C33A; assay: Primary qHTS to identify gynecologic anti-cancer compounds using libraries of approved drugs and bioactive compounds (AID 1345084); details: Gynecologic cancer cell panel viability, ATPlite luminescence, 48 h; series mostly up to 57.5 µM; note: nearly all actives have a fitted effect of over 55% in size
Method in brief: (§3)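 Cells, 1,000 per well, were allowed to settle for 16 h at 37 C before compound addition. Five concentrations were tested for 48 h, and viability was read by ATPlite luminescence after 15 min at room temperature.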

[8] = tested on: CAOV3; assay: as above; details: Gynecologic cancer cell panel viability, ATPlite luminescence, 48 h; series mostly up to 57.5 µM
Method in brief: as §3

[9] = tested on: CASKI; assay: as above; details: Gynecologic cancer cell panel viability, ATPlite luminescence, 48 h; series mostly up to 57.5 µM
Method in brief: as §3

[10] = tested on: Es-2; assay: as above; details: Gynecologic cancer cell panel viability, ATPlite luminescence, 48 h; series mostly up to 57.5 µM
Method in brief: as §3

[11] = tested on: HeLa; assay: as above; details: Gynecologic cancer cell panel viability, ATPlite luminescence, 48 h; series mostly up to 57.5 µM
Method in brief: as §3

[12] = tested on: Hek293T; assay: as above; details: Gynecologic cancer cell panel viability, ATPlite luminescence, 48 h, control line for the selectivity index; series mostly up to 57.5 µM
Method in brief: as §3

[13] = tested on: JEG-3; assay: as above; details: Gynecologic cancer cell panel viability, ATPlite luminescence, 48 h; series mostly up to 57.5 µM
Method in brief: as §3

[14] = tested on: PA-1; assay: as above; details: Gynecologic cancer cell panel viability, ATPlite luminescence, 48 h; series mostly up to 57.5 µM
Method in brief: as §3

[15] = tested on: UISO; assay: qHTS assay to identify novel small-molecules to repurpose for Merkel cell carcinoma treatment (AID 1296009); details: MCC and control cell lines, CellTiter-Glo viability, 72 h; series mostly up to 46 µM; note: nearly all actives have a fitted effect of over 60% in size
Method in brief: as §2

[16] = tested on: WaGa; assay: as above; details: MCC and control cell lines, CellTiter-Glo viability, 72 h; series mostly up to 46 µM
Method in brief: as §2

[17] = tested on: OV90; assay: Primary qHTS to identify gynecologic anti-cancer compounds using libraries of approved drugs and bioactive compounds (AID 1345084); details: Gynecologic cancer cell panel viability, ATPlite luminescence, 48 h; series mostly up to 57.5 µM; note: nearly all actives have a fitted effect of over 55% in size
Method in brief: as §3

[18] = tested on: HACAT; assay: qHTS assay to identify novel small-molecules to repurpose for Merkel cell carcinoma treatment (AID 1296009); details: MCC and control cell lines, CellTiter-Glo viability, 72 h; at 44.8 µM (top of the series) unless noted; note: nearly all actives have a fitted effect of over 60% in size
Method in brief: as §2
Potency is the fitted concentration of half-maximal effect.

| Compound | max response [1] [%] | max response [2] [%] | Potency [3] | Potency [4] | Potency [5] | Potency [6] | Potency [7] | Potency [8] | Potency [9] | Potency [10] | Potency [11] | Potency [12] | Potency [13] | Potency [14] | Potency [15] | Potency [16] | Potency [17] | Potency [2] | outcome [18] |
| --- | --- | --- | --- | --- | --- | --- | --- | --- | --- | --- | --- | --- | --- | --- | --- | --- | --- | --- | --- |
| CC(C)(Cc1c[nH]c2ccccc12)NCC(O)COc1ccccc1C#N (configuration not stated) | 19.5 | -8.73 | inactive | inactive | inactive | inactive | inactive | inactive | inactive | inactive | inactive | inactive | inactive | inactive | – | – | – | – | – |
| c1ccc(-c2nc[nH]c2-c2ccccc2)cc1 | 23.6 | -7.14 | inactive | – | inactive | inactive | – | inactive | inactive | inactive | inactive | inactive | inactive | inactive | inactive | inactive | inactive | – | – |
| O=[N+]([O-])c1ccc(/C=N\O)o1 | -13.1 | -18.1 | inactive | inactive | 18800 nM (active) | – | inactive | inactive | inactive | inactive | inactive | inactive | inactive | inactive | – | 23700 nM (active) | – | – | – |
| Nc1nc(Cl)nc2c1ncn2[C@@H]1O[C@H](CO)[C@@H](O)[C@@H]1F | 2.36 | – | – | 3760 nM (active) | 119 nM (active) | – | – | 1120 nM (active) | – | 316 nM (active) | inactive | – | 11200 nM (active) | 1260 nM (active) | – | 94.4 nM (active) | 398 nM (active) | 1190 nM (active) | – |
| CCCCC(CC)CN1CN(CC(CC)CCCC)CC(C)(N)C1 (configuration not stated) | -12.3 | -12.8 | inactive | inactive | inactive | – | inactive | inactive | inactive | inactive | inactive | inactive | inactive | – | – | inactive | inactive | – | – |
| CN(C)CCOC(c1ccc(Cl)cc1)c1ccccn1 (configuration not stated) | 10.7 | – | inactive | inactive | inactive | inactive | – | – | – | – | – | – | inactive | – | inactive | inactive | – | – | – |
| FC1(F)C(F)(F)C(F)(F)C2(F)C(F)(F)C(F)(F)C(F)(F)C(F)(F)C2(F)C1(F)F (configuration not stated) | 4.98 | 1.4 | inactive | – | inactive | inactive | inactive | inactive | inactive | inactive | inactive | inactive | inactive | inactive | inactive | inactive | inactive | – | – |
| CN(C)CCN1C(=O)c2ccccc2N(C)c2ccccc21 | 3.06 | -0.0642 | inactive | – | inactive | inactive | inactive | – | inactive | inactive | inactive | inactive | inactive | inactive | inactive | inactive | inactive | – | – |
| CC(=O)O[C@]1(C(C)=O)CC[C@H]2[C@@H]3C=C(Cl)C4=CC(=O)CC[C@]4(C)[C@H]3CC[C@@]21C | 2.1 | – | inactive | inactive | inactive | – | inactive | – | inactive | inactive | inactive | inactive | inactive | inactive | inactive | inactive | inactive | – | inactive |
| C#C[C@]1(O)CC[C@H]2[C@@H]3CCC4=Cc5oncc5C[C@]4(C)[C@H]3CC[C@@]21C | -24 | – | inactive | inactive | inactive | inactive | inactive | inactive | inactive | inactive | 794 nM (active) | – | inactive | 10000 nM (active) | inactive | inactive | inactive | – | – |
| CCOC(=O)Nc1ccc2c(c1)N(C(=O)CCN1CCOCC1)c1ccccc1S2 | 0.404 | -4.09 | inactive | – | inactive | inactive | inactive | inactive | inactive | inactive | inactive | inactive | inactive | inactive | inactive | inactive | inactive | – | – |
| CCCN(CCC)S(=O)(=O)c1ccc(C(=O)O)cc1 | 20.4 | – | inactive | inactive | inactive | inactive | inactive | inactive | inactive | inactive | inactive | inactive | inactive | inactive | inactive | inactive | inactive | – | – |
| CCCCCCCCCCCCSCCOCCO | 1.68 | -3.9 | inactive | – | – | inactive | inactive | – | inactive | inactive | inactive | inactive | inactive | inactive | inactive | inactive | inactive | – | – |
| CCCCCCCCCCCCCCCCO | 19 | -5.1 | inactive | – | inactive | inactive | inactive | inactive | inactive | inactive | inactive | inactive | inactive | inactive | inactive | inactive | inactive | – | – |
| C#C[C@]1(O)CC[C@H]2[C@@H]3CCc4cc(OC)ccc4[C@H]3CC[C@@]21C | 0.369 | -5.18 | inactive | inactive | inactive | – | inactive | inactive | inactive | inactive | inactive | inactive | inactive | inactive | inactive | inactive | inactive | – | – |
| N#CCC(=O)NN | -1.35 | – | inactive | inactive | inactive | inactive | inactive | inactive | inactive | inactive | inactive | inactive | inactive | inactive | inactive | inactive | inactive | – | inactive |
